# Assay results from PubChem BioAssay (NCATS).
# Several values for one entry are separate records, joined by “and”; a condition that tells them apart may be missing. Identical values can stand only once. Inconclusive results are not listed. Activity calls are given as the source filed them. Calls come from the whole dose curve.
# Assay: Primary qHTS to identify inhibitors of SARS-CoV-2 cell entry (AID 1645846); note: nearly all actives have a fitted effect of over 45% in size
# Settings: SARS-CoV-2 pseudovirus cell entry assay, luminescence; activity change, negative = inhibition: at 57.1 µM (top of the series) unless noted; series mostly up to 57.1 µM
# In short: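 HEK293-ACE2 (Expi293F, stable hACE2), 1500 cells/well, o/n 37C; cpd 23 nL pin, 1 h; MLV-PP w/ SARS-CoV-2-S (Wuhan-Hu-1, Δ19 C-term); 48 h 37C; Bright-Glo luminescence; normalized vs S-PP and bald PP.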
Compound,"activity change, negative = inhibition",outcome
N#C[C@H]1C[C@H]2C[C@@H]2N1C(=O)[C@@H](N)C12CC3CC(CC(O)(C3)C1)C2,-17.5%,–
CO[C@@]1(NC(=O)CSCC#N)C(=O)N2C(C(=O)O)=C(CSc3nnnn3C)CS[C@@H]21,–,inactive
NS(=O)(=O)c1cc(C2(O)NC(=O)c3ccccc32)ccc1Cl (stereo not drawn),–,inactive
O=[N+]([O-])c1cncn1CCN1CCOCC1,-6.13%,–
Cc1ccsc1/C=C/C1=NCCCN1C,-11.3%,–
O=P(O)(O)C(O)(Cn1ccnc1)P(=O)(O)O,–,inactive [at 5.25 µM]
CC(=O)[C@H]1CC[C@H]2[C@@H]3C[C@H](C)C4=CC(=O)CC[C@]4(C)[C@H]3[C@@H](O)C[C@]12C,–,inactive
CCCCOC(=O)c1ccc(O)cc1,–,inactive
CCCNC(C)C(=O)Nc1c(C)csc1C(=O)OC (stereo not drawn),–,inactive
CN(C)C(=O)COC(=O)Cc1ccc(OC(=O)c2ccc(N=C(N)N)cc2)cc1,-4.53% and -0.733%,–
Nc1ccc(C(=O)Oc2ccccc2)c(O)c1,–,inactive
CCn1ccc(NS(=O)(=O)c2ccc(N)cc2)nc1=O,–,inactive
CC1CC(OC(=O)c2ccccc2O)CC(C)(C)C1 (stereo not drawn),–,inactive
CCCCCCCCCCCCCCCCCC(=O)OCC(O)CO (stereo not drawn),–,inactive
Cc1cccc(C)c1NC(=O)CC12CCCN1CCC2,-23.5%,–
Cc1cccc(C)c1NC(=O)c1cc(S(N)(=O)=O)c(Cl)cc1O,-7.8%,–
CCCCCCCCCCCCSCCOCCO,–,inactive
Cc1c(NC(=O)c2cccnc2)c(=O)n(-c2ccccc2)n1C,–,inactive
Nc1nc(-c2ccccc2)c(Br)c(=O)[nH]1,–,inactive
NCCCC[C@H](N[C@@H](CCc1ccccc1)C(=O)O)C(=O)N1CCC[C@H]1C(=O)O,-27.7%,–
Cc1oc(=O)oc1COC(=O)[C@@H]1N2C(=O)[C@@H](NC(=O)[C@H](N)c3ccccc3)[C@H]2SC1(C)C,–,inactive
CCCCCCCCCCC[C@@H](C[C@@H]1OC(=O)[C@H]1CCCCCC)OC(=O)[C@H](CC(C)C)NC=O,0.353%,–
CNC[C@H](O)[C@@H](O)[C@H](O)[C@H](O)CO,-19.7%,–
